Assay results published in PubChem BioAssay AID485270 (The Scripps Research Institute Molecular Screening Center, 2010).
About 5,800 (1.8%) of roughly 330,000 compounds were called active. Only a selection was taken, and actives are over-represented in it overall. A number with no mark means an inactive call. Cut-off read from the data, not from the text of the source: active = inhibition mostly above about 38% (no sharp cut-off); inactive = mostly below about 40%.

What follows are compounds tested against Orexin/Hypocretin receptor type 1 (Homo sapiens) (UniProt O43613) (assay: antagonists of human orexin 1 receptor (OX1R) (AID 485270;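 note: 0% = agonist challenge alone and 100% = reference antagonist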)). Details: OX1R-expressing cells, FRET antagonist read-out; at 6.6 µM; active compounds read high.
Orexin/Hypocretin receptor type 1 (Homo sapiens), sequence (O43613 whole entry, looked up): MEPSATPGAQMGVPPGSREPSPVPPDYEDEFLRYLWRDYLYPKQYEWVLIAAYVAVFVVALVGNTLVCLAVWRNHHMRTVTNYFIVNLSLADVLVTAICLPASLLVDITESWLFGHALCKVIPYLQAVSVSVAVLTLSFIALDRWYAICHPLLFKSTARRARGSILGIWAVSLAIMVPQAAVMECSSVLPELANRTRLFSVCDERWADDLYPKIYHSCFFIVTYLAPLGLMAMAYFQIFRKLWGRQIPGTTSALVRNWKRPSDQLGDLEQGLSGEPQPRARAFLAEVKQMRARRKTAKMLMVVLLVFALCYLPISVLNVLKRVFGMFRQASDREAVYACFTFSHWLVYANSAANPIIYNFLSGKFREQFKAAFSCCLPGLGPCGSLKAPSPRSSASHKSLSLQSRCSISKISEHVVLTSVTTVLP

SMILES	inhibition
CCOc1ccc(NC(=O)CCS(=O)(=O)c2cccc3nsnc23)cc1	85.9% (active)
Cc1ccc(C)c(NC(=O)CN(C)C(=O)COc2ccc3ccccc3c2)c1	19.9%
CC[n+]1cc(C)ccc1/C=C/c1ccc(N(C)C)cc1	52.2% (active)
Cc1nc(N2CCOCC2)nc2c1CCCC2	5.29%
NC[C@H](Cc1ccccc1)NCCc1cc(C(F)(F)F)cc(C(F)(F)F)c1	4.07%
COc1ccccc1NS(=O)(=O)c1ccc(C)c(C(=O)NNC(=O)c2csc(N3CCOCC3)n2)c1	2.72%
Nc1nc(-c2sc3nc4c(cc3c2N)CCCC4)nc(N2CCOCC2)n1	95.8% (active)
O=C(NCCC(=O)N1O[C@@H]2C=C[C@H]1C2)OCC1c2ccccc2-c2ccccc21	7.51%
O=C(COc1ccc(Br)cc1F)NCC1(N2CCCCC2)CCCCC1	9.11%
COc1ccc(CN(C)C(=O)c2cc(-c3ccc(C)cc3C)nc3ccccc23)c(OC)c1OC	43.5% (active)
O=C(c1cnccn1)N1CCN(S(=O)(=O)c2cccc(Cl)c2)CC1	4.72%
O=C(NCCc1c[nH]c2ccccc12)c1cc2ccccc2oc1=O	1.13%
CCn1c(=S)[nH]c2cc(S(=O)(=O)N3CCOCC3)ccc21	8.76%
O=C(Cc1ccccc1)n1nc(-c2ccccc2)nc1NCc1ccco1	16.1%
C[C@]12CC[C@H](O)CC1=CCC1C2CC[C@@]2(C)C1CC[C@@H]2NC(=O)CCC(=O)O (some centres not stated)	4.74%
CCOC(=O)c1c(C)nc2c(c1C)c(=O)oc1ccccc12	4%
C[C@@H]1CN([C@@H](C)CO)C(=O)c2cc(NC(=O)C3CC3)ccc2O[C@H]1CN(C)C	1.14%
O=C(COC(=O)COc1cc(Cl)c(Cl)cc1Cl)NC1CC1	6.97%
CCCC(CNC(=O)COC(=O)C1=NNC(=O)CC1)c1ccc(Cl)cc1Cl (configuration not stated)	9.27%
O=C(COC(=O)c1cccnc1Cl)Nc1ccc(S(=O)(=O)N2CCOCC2)cc1	7%
C=CCC[C@@H](Cc1ccc(F)cc1)C(=O)OC[C@H](Cc1c[nH]c2ccccc12)NC(=O)[C@@H](CC=C)CC(=O)N(CCO)Cc1ccccc1	7.48%
Cc1ccc(S(=O)(=O)NCC(=O)NNC(=O)c2ccc(Br)cc2)cc1C	15.8%

SMILES	inhibition
O=C(NC(Nc1nc2ccc([N+](=O)[O-])cc2s1)(C(F)(F)F)C(F)(F)F)c1ccccc1	89.4% (active)
Cc1c(/C=N\NC(=O)c2cc3ccccc3o2)c2ccccc2n1C	89.7% (active)
O=C(Nc1nnc(-c2ccccc2)o1)c1cc(-c2cccs2)nc2ccccc12	88.8% (active)
Cc1cc(NC(=O)COc2ccccc2C#N)no1	4.54%
Cc1ccc(S(=O)(=O)N2[C@@H](c3ccccc3F)C(C(=O)O)=CC[C@H]2c2ccc(Cl)cc2)cc1	64.8% (active)
O=C(/C=C/c1ccco1)Nc1ccc(Oc2ccccc2)cc1	62.7%
CCn1c(C)nc2c1C(=O)c1ccccc1C2=O	99.7% (active)
Cn1c(N)c(C(=O)COC(=O)c2cnc(Cl)c(Cl)c2)c(=O)n(C)c1=O	6.46%
CC(C)NC(=O)Nc1cccc2c1O[C@@H](CN(C)S(=O)(=O)c1ccc(F)cc1)[C@@H](C)CN([C@H](C)CO)C2=O	3.93%
Cc1cc(C)cc(NC(=O)C(OC(=O)c2ccc(O)cc2)c2ccccc2)c1 (configuration not stated)	9.51%
C=CCn1c(SCc2cc(C(=O)OC)c(C)o2)nnc1-c1ccncc1	18.3%
Cc1ccc(C(=O)Nc2ccc3c(c2)OCCO3)cc1S(=O)(=O)N1CCOCC1	1.11%
COc1ccc(CCn2c(NCCCN3CCOCC3)nc3c2c(=O)[nH]c(=O)n3C)cc1	101% (active)
O=C(NCC1CCCO1)c1cc(-c2ccccc2)nc2ccccc12 (configuration not stated)	-0.29%
COc1cc(OC)cc(-c2c(C#Cc3ccsc3)c3cc(-c4ccc(SC)cc4)ccc3n2C)c1	7.83%
O=[N+]([O-])c1cccc(/C=N/Nc2ncc(Br)cn2)c1	25.3%
CC[C@]12c3[nH]c4ccc(Cl)cc4c3CCN1C(=O)[C@@H](CC(=O)NCCCOC)C[C@@H]2C(=O)N1CCN(C(=O)C2CC2)CC1	-3.2%
O=C1OCCN1C(=O)[C@H]1[C@H](c2ccccc2)C(c2ccc(F)cc2)=NN1c1ccccc1	5.3%
O=C(CC1CCCCC1)NCc1ccccc1	7.66%
CN1CCN(/N=C/c2ccc(-c3ccc([N+](=O)[O-])cc3)o2)CC1	83.2% (active)
COc1ccccc1/C=C1\SC(=O)N(CCC(=O)N(C)C2CCS(=O)(=O)C2)C1=O (configuration not stated)	16.6%
COc1cc(/C=C/C(=O)OCC(=O)NC2CC2)cc(OC)c1OC	3.2%

SMILES	inhibition
O=C(CN1C(=O)S/C(=C\c2ccccc2F)C1=O)NCCCn1ccnc1	20.4%
O=C(C1CCC1)N1CCN(S(=O)(=O)c2ccc([N+](=O)[O-])cc2)CC1	43.9% (active)
O=C(C1CCCN(S(=O)(=O)c2ccccc2)C1)N1CCN(c2ccc(F)cc2)CC1 (configuration not stated)	13.8%
Cc1ccc(CCNC(=O)C2CCN(S(=O)(=O)N3CCCC3)CC2)cc1	6.73%
CC[C@]12c3[nH]c4cc(CCC(=O)N(C)C)ccc4c3CCN1C(=O)[C@@H](CC(=O)NCCCn1ccnc1)C[C@@H]2C(=O)N1CCN(C(=O)C2CC2)CC1	10.3%
Cc1ccc(S(=O)(=O)N(C)C)cc1NC(=O)C(C)OC(=O)c1ccc2ccccc2n1 (configuration not stated)	7.22%
Cc1ccc(C(=O)NCC(=O)NC2CC2)cc1	-0.69%
Cc1ccc(N2C(=O)N3[C@@H]4c5ccccc5OC[C@@H]4[C@@H](c4ccccc4)[C@@]3(C)C2=O)cc1	4.13%
O=[N+]([O-])c1cc(C(F)(F)F)ccc1NN=C1CCCC1	9.21%
CCN(C[C@H]1N[C@@](Cc2ccccc2)(C(=O)OC)[C@H]2C(=O)N(Cc3ccccc3)C(=O)[C@@H]12)C(=O)c1ccc(C)cc1	1.44%
CN[C@H](C(=O)NC[C@H]1O[C@@H](n2cnc3c(N)ncnc32)[C@H](O)[C@@H]1O)[C@@H](C)OCc1ccccc1	5.21%
O=C(NCc1ccco1)C1CCCN(S(=O)(=O)c2ccccc2)C1 (configuration not stated)	22.4%
COc1ccc(-c2nc(CS(=O)CC(=O)NCc3ccccn3)c(C)o2)cc1 (configuration not stated)	1.65%
Cc1cccc(C)c1Nc1nnc(SCC(=O)NCCCN2CCCC2=O)s1	5.99%
Cc1nnsc1C(=O)N/N=C/c1ccccc1Cl	3.68%
Cc1noc(C)c1NC(=O)Nc1cccc2c1O[C@H](CN(C)C(=O)Nc1ccccc1)[C@@H](C)CN([C@H](C)CO)C2=O	6.95%
O=C(CSc1nc2ccccc2c(=O)n1Cc1ccc(F)cc1)NCC1CCCO1 (configuration not stated)	4.49%
O=C(c1ccco1)N1CCN(C(=O)C2c3ccccc3Oc3ccccc32)CC1	-0.85%
O=C(CCCN1C(=O)c2cccc3cccc(c23)C1=O)N1CCN(Cc2ccc3c(c2)OCO3)CC1	52.3%
O=C(COC(=O)c1ccncc1)Nc1ccc2c(c1)OCO2	9.22%
O=C(Cc1ccccc1)N1CCN(S(=O)(=O)c2ccc([N+](=O)[O-])cc2)CC1	88.8% (active)
CCCCNC(=O)C(C)N(CCN(C)C)C(=O)CCCN1C(=O)NC(c2ccc(Cl)cc2)C(C(=O)OCc2ccccc2)=C1C (configuration not stated)	13.9%

SMILES	inhibition
Cc1ccc(-c2noc(CSc3nnc(-c4ccncc4)n3-c3ccc(F)cc3)n2)cc1	13.8%
Cc1csc2nc(COC(=O)c3cccc(N(C)C)c3)cc(=O)n12	13.4%
Cc1cc(NC(=O)COC(=O)/C=C/c2ccc(C)o2)no1	1.38%
CCN(CC)C(=O)[C@H]1C[C@H](CC(=O)NCC23CC4CC(CC(C4)C2)C3)C(=O)N2CCc3c([nH]c4cc(CCC(=O)N(C)C)ccc34)[C@]12C	5.23%
COc1cc2c(-c3ccc4c(c3)OCO4)c(-c3ccsc3)oc(=O)c2cc1OC	16.2%
Cc1nn(Cc2ccccc2)c(Cl)c1C(=O)OC1CCOC1=O (configuration not stated)	21.6%
COc1ccc(CCNC(=O)NS(=O)(=O)c2ccc(C)cc2)cc1OC	-2.44%
CN(C)/N=C/c1cc(Cl)cc([N+](=O)[O-])c1O	46.4%
O=C(OCC(=O)N1CCN(c2ccccc2)CC1)c1ccc([N+](=O)[O-])s1	42.6% (active)
Cc1ccc(NC(=O)C2CCC(C(C)(C)C)CC2)cc1S(=O)(=O)N1CCOCC1 (configuration not stated)	13.3%
CC[C@]12c3[nH]c4cc(CCC(=O)N(C)C)ccc4c3CCN1C(=O)[C@@H](CC(=O)NCCCN(C)C)C[C@@H]2C(=O)N1CCN(C(=O)c2ccco2)CC1	-2.47%
N#CCCN(C(=O)COC(=O)c1ccc(S(=O)(=O)N2CCCCCC2)cc1)c1ccccc1	16.8%
O=c1ccc2c(-c3ccccc3S(=O)(=O)O)c3ccc(O)c(O)c3oc-2c1O	55.9% (active)
CC(=O)OCCC(C)C	3.23%
CC1CCCCC1NC(=O)COc1ccc(C#N)cc1 (configuration not stated)	1.71%
O=C(NNS(=O)(=O)c1c(F)cc(F)c(Cl)c1F)C12CC3CC(CC(C3)C1)C2	6.19%
O=C(CSc1ncn[nH]1)Nc1ccc(Br)cc1Br	5.47%
COc1ccccc1-n1c(-c2cc(-c3ccco3)[nH]n2)n[nH]c1=S	4.56%
CC(=O)NC(Cc1c[nH]c2ccccc12)C(=O)O (configuration not stated)	11.3%
Cc1c(NC(=O)Nc2ccccc2Cl)sc(=S)n1C	12.2%
Cc1ccc(Br)c(NS(=O)(=O)c2cccc(C(=O)N3CCNC(=O)C3)c2)c1	3.06%
